Results as given in PubChem BioAssay AID2384 (Southern Research Specialized Biocontainment Screening …, 2010).
The campaign covered roughly 2,300 compounds. About 1,100 (48%) were called active. The set was probably picked from earlier hits. The list shows a part of the results. Measured potencies and affinities stand elsewhere. A number with no mark means an inactive call. How the calls were made is not given here.

assay: S. typhi counter-screen signal inhibition – fluorescence, 4 h, counter-screen for PhoP regulon inhibitor project, dose response (AID 2384); details: S. typhi GFP reporter counter-screen; series mostly up to 150 µM; inhibition: at the top concentration

Row | Compound | inhibition
1 | CCc1nnc(NS(=O)(=O)c2ccc(N=Cc3c(C)[nH]n(-c4ccc(C)cc4)c3=O)cc2)s1 | 33%
2 | COC(=O)C1=C(C)N(C2CCCC2)C(=O)C1(NC(C)=O)C(F)(F)F (stereo unspecified) | -13.7%
3 | O=C(CN(Cc1ccco1)C(=O)CNS(=O)(=O)c1ccc(Cl)cc1)NCc1ccc(F)cc1 | -17.2%
4 | CC(=O)c1ccc(OC(=O)c2cc3ccccc3oc2=O)cc1 | 14.8%
5 | CN(C)CCN1C(=O)C(O)=C(C(=O)c2cc3ccccc3o2)C1c1ccccn1 (stereo unspecified) | -12.4%
6 | O=C(O)c1ccc(S(=O)(=O)NC2CC2)cc1 | 16%
7 | CCCCOc1ccc(-c2nnn(CC(=O)Nc3ncc(CC(=O)OCC)s3)n2)cc1 | -14%
8 | Cc1ccc(OCCCCn2c(CO)nc3ccccc32)cc1 | 22.4%
9 | Cc1cccc(OCc2nnc(SCC(=O)N3CCCC3)n2C)c1 | 9.88%
10 | Cc1ccc2nc(/C(C#N)=C\c3ccc(N4CCCCC4)c([N+](=O)[O-])c3)[nH]c2c1 | 17.9% [at 9.38 µM]
11 | CCCCc1cc(=O)oc2cc(C)cc(OCC(=O)NCC3CCC(C(=O)O)CC3)c12 (stereo unspecified) | 20.5%
12 | Cc1c(C(=O)O)sc(=S)n1-c1ccc(Cl)cc1 | -14.3%
13 | Cc1ccc(/C=C2\SC(=S)N(c3cccnc3)C2=O)o1 | -11.2%
14 | Cc1cccc(N2C(=O)CS/C2=N\NC(=O)c2ccc(Br)cc2)c1C | 33.8%
15 | O=C1c2ccc3c4c(ccc(c24)C(=O)N1c1cccc(O)c1)C(=O)N(c1cccc(O)c1)C3=O | -25.5%
16 | CC(=O)NCc1ccc(C(=O)CSc2nnc(-c3ccncc3)n2Cc2ccccc2)o1 | 5.35%
17 | COc1ccc(S(=O)(=O)N[C@H](C(=O)N2CC[C@@]3(O)CCCC[C@H]3C2)c2ccccc2)cc1 | 8.21%
18 | COc1ccc(OC)c(S(=O)(=O)N2CCC(C(=O)NCCc3ccc(OC)c(OC)c3)CC2)c1 | 11.8%
19 | COc1ccc(OC)c(NC(=O)CCNS(=O)(=O)c2ccc3c(c2)c(=O)n(C)c(=O)n3C)c1 | -22.5%
20 | Clc1ccc(OCc2nn3c(C4CCCCC4)nnc3s2)c(Cl)c1 | 3.08%
21 | O=C(CCCOc1ccc(Cl)cc1Cl)NNC(=O)C1CCC1 | -6%
22 | CC(C)OC(=O)Cn1c(=O)sc2ccccc21 | 12.4%
23 | CC/C(=N\Nc1ccnc2cc(Cl)ccc12)c1ccc(O)cc1 | 37.8%

Row | Compound | inhibition
24 | Cc1ccc(NC(=O)CS(=O)CC(=O)Nc2ccccc2-c2ccc(C)o2)cc1 (stereo unspecified) | -5.22%
25 | Cc1ccc(NC(=O)Cc2ccc(F)cc2)cc1 | 1.72%
26 | CC1CCN(CC(CS(=O)(=O)c2ccc([N+](=O)[O-])cc2)N2CCC(C)CC2)CC1 (stereo unspecified) | 5.45%
27 | C=CCN(c1ccccc1)S(=O)(=O)c1cccc2cccnc12 | 16.4%
28 | CC1CC(C)CN(S(=O)(=O)c2cccc3cccnc23)C1 (stereo unspecified) | 18.1%
29 | Cc1cc(C(=O)OCC(=O)Nc2cccc(S(=O)(=O)N3CCOCC3)c2)c(C)o1 | 13.7%
30 | Cc1nc(N=Nc2ccc(O)cc2)n[nH]1 | -1.9%
31 | Cc1cccc(-n2ccnc2CN2CCN(C3CCCC3)C(CCO)C2)c1 (stereo unspecified) | 10.4%
32 | O=C1c2[nH]nc(-c3ccccc3O)c2C(c2ccc(F)cc2)N1CC1CCCO1 (stereo unspecified) | 20%
33 | COc1ccccc1-c1cc2nc(C)c(CCC(=O)NC(C)CCc3ccco3)c(C)n2n1 (stereo unspecified) | -15.5%
34 | O=C(/C=C/c1ccc(Cl)cc1)NCCCn1ccnc1 | 0.67%
35 | O=C(NCCCn1ccnc1)c1cc2c(ccc3ccccc32)o1 | 2.24%
36 | CC(=O)CC1OC(=O)C(Br)=C1NCc1ccccc1 (stereo unspecified) | -3.4%
37 | Cc1ccc(-n2c(Cc3noc4ccccc34)n[nH]c2=S)cc1 | 10.6%
38 | CCn1c(-c2ccncc2)n[nH]c1=S | 12.1%
39 | O=C(OCCCN1C(=O)c2ccccc2C1=O)c1ccco1 | -5.7%
40 | OCC[C@H]1C[C@H](O)[C@@H](O)[C@@]2(Cc3ccccc3CO2)O1 | -6.02%
41 | Cc1ccc(N(CC(=O)Nc2c(C)n(C)n(-c3ccccc3)c2=O)S(C)(=O)=O)cc1C | -19.8%
42 | Cc1nc2ccccc2nc1N/N=C/c1ccc(O)cc1O | -11.7%
43 | Oc1ccc(C=NC2CCCCC2)c(O)c1 | 3.6%
44 | CCN(CCCNC(=O)c1cn(CC)c2ccc(S(=O)(=O)N(C)C)cc2c1=O)c1cccc(C)c1 | -22.2%
45 | Clc1ccc(CONc2ncnc3nonc23)c(Cl)c1 | 5.19%
46 | COc1ccc(OC)c(C2=NO[C@@H]3C(=O)N(c4cc(Cl)ccc4OC)C(=O)[C@H]23)c1 | 12.2%

Row | Compound | inhibition
47 | CC(C)(C)CC(=O)Nc1nnc(SCC(=O)N2CCCCC2)s1 | -8.51%
48 | Cc1cc(C)c(S(=O)(=O)Nc2ccccc2C(=O)OCC(=O)NCc2ccccc2)c(C)c1 | 9.32%
49 | CC1Cc2ccccc2N1S(=O)(=O)c1cccc(C(=O)N2CC(=O)Nc3ccccc32)c1 (stereo unspecified) | -16.2%
50 | Cn1c(-c2ccc(Cl)cc2)cnc1N | -7.06%
51 | O=[N+]([O-])c1ccc(-c2cnc(NO)nc2)cc1 | -23.9%
52 | CCC(O)CNc1nc(SC)nc2sc3c(c12)CCN(C)C3 (stereo unspecified) | 16.6%
53 | c1ccc(CSc2ccc(-c3cccs3)nn2)nc1 | 4.57%
54 | COc1ccc(C(=O)C[n+]2cc(Br)cc3ccccc32)cc1[N+](=O)[O-] | 29.9%
55 | c1ccc2c(Nc3nnc(-c4ccncc4)s3)cccc2c1 | 24.4%
56 | O=C(N/N=C/c1cccnc1)c1ccc(F)cc1 | 10.8%
57 | CC(/C=C\c1cccnc1)=C/C(=O)O | -16.1%
58 | Clc1ccc(N/N=C/c2cccs2)nn1 | -13%
59 | CSc1nnc(-c2cccc(NC(=S)NN)c2)o1 | 7.59%
60 | Cc1ccc2cc(CN(Cc3ccc(F)cc3)Cc3nnnn3C3CCCC3)c(=O)[nH]c2c1 | 8.53%
61 | Nc1ccc(S(=O)(=O)c2ccc(N)cc2)cc1 | -5.09%
62 | CCc1nnc(NC(=O)c2ccc(S(C)(=O)=O)cc2)s1 | -14.3%
63 | Cc1ccc(NC(=S)NCc2cccnc2)cc1 | 5.02%
64 | O=C(O)c1cnn2c1NC(c1cccs1)CC2C(F)(F)F (stereo unspecified) | 16.9%
65 | CCCn1c(SCc2ccc(Cl)cc2)nc2c1c(=O)[nH]c(=O)n2C | -20.7%
66 | NS(=O)(=O)c1ccc(CCNC(=O)C(=O)C2C(=O)Nc3ccccc32)cc1 (stereo unspecified) | -11.2%
67 | NS(=O)(=O)c1ccc(CCNS(=O)(=O)c2cccc(C(=O)O)c2)cc1 | -9.07%
68 | COC(=O)C1=C(C)N(Cc2ccco2)C(=O)N[C@H]1c1ccc(Br)cc1 | -1.77%
69 | COC(=O)C1=C(C)N(CC2CC2)C(=O)N[C@H]1c1ccc(Br)cc1 | 11.5%

Row | Compound | inhibition
70 | CC(C)CC(c1nnnn1Cc1ccco1)N1CCN(c2cccc(Cl)c2)CC1 (stereo unspecified) | -13%
71 | CCCC(C(=O)NCC1CCCO1)N(Cc1ccco1)C(=O)CNS(=O)(=O)c1ccc(F)cc1 (stereo unspecified) | -8.97%
72 | Cc1c(C2(O)C(=O)Nc3ccc(F)cc32)c(=O)n(-c2ccccc2)n1C (stereo unspecified) | -5.34%
73 | Nc1ccc(N=Nc2ccccc2)c(N)n1 | 22.1%
74 | Nc1nn2cc(-c3ccccc3)nc2c2ccccc12 | 15.4%
75 | Nc1nc2ccccc2cc1-c1cccs1 | 12.7%
76 | Cc1cccc(CN2C3=NCCCN3c3ccccc32)c1 | 15.7%
77 | Cc1ccc(CN2C3=NCCN3c3ccccc32)cc1 | 29.4%
78 | O=C(CSc1ccc(Cl)cc1)c1ccco1 | 26.8%
79 | O=C(COc1ccc(Cl)cc1)N1CCCCC1 | 9.39%
80 | CC(C)(C)NC(=O)/C=C/c1ccc(C(F)(F)F)cc1 | -6.9%
81 | CC(=O)C1C(c2ccc(OC(F)F)cc2)NC(=O)NC1(O)C(F)(F)F (stereo unspecified) | -15.1%
82 | c1ccc2c(SCc3cn4ccccc4n3)nncc2c1 | 4.71%
83 | O=C(Cn1c(C(F)(F)F)nc2ccccc21)NCCCN1CCOCC1 | -3.11%
84 | Cc1cccc(N(C(=O)CCC(=O)Nc2ccccn2)C(C(=O)NC(C)C)c2ccc(O)cc2)c1 (stereo unspecified) | 15%
85 | CC(C(=O)NC1CCCCC1)N1CCN(C)CC1 (stereo unspecified) | 1.49%
86 | O=C(CCS(=O)(=O)c1ccccc1)Nc1ccc2c(c1)C(=O)NC2=O | -16.3%
87 | CCCCCCNC1=NCCS1 | 27.9%
88 | CC(=O)Cc1nsc(NC(=O)c2csc3c2CCCC3)n1 | 28%
89 | C[N+](C)(CCCCCC[N+](C)(C)CCCN1C(=O)c2cccc3cccc(c23)C1=O)CCCN1C(=O)c2cccc3cccc(c23)C1=O | 28.2%
90 | CCOC(=O)CNC(=O)Cn1c(C)cc2ccccc2c1=O | 12.6%
91 | CCn1c(=N)n(CC(=O)c2ccc(OC)cc2)c2ccccc21 | 31.4%
92 | Cc1ccc(-n2c(=O)c3sccc3n(CC(=O)NC3CCCCC3)c2=O)cc1 | 15.9%

Row | Compound | inhibition
93 | COc1ccc(/C=N/NC(=O)c2cc3c(OC)ccc(OC)c3[nH]2)cc1O | -4.36%
94 | O=C(CSc1nnc(-c2cccnc2)n1Cc1ccco1)c1ccc2ccccc2c1 | -19.2%
95 | Cc1cc(NCCCn2ccnc2)n2ncc(-c3ccccc3)c2n1 | 8.67%
96 | Cc1cc(C)nc(SCC(=O)NCc2ccco2)n1 | 9.9%
97 | Cc1ccccc1Cn1c(=O)n(CCCC(=O)NCc2ccco2)c(=O)c2ccccc21 | -18.6%
98 | COc1ccc(CNCCc2c[nH]c3ccccc23)c(OC)c1C | 9.27%
99 | COc1ccccc1NC(=O)Cn1c(=O)n(CCc2c[nH]c3ccccc23)c(=O)c2cccnc21 | 26.1%
100 | CCOC(=O)Cn1c(=O)oc2cc(S(=O)(=O)NCC3CCCO3)ccc21 (stereo unspecified) | -17.4%
101 | Cc1ccc(N2CC(C(=O)OCc3ccccc3F)CC2=O)cc1 (stereo unspecified) | 1.86%
102 | C=C(C)Cn1c(SCC#N)nc2ccccc2c1=O | -22.7%
103 | Cc1cc(C(F)F)n2nc(C(=O)Nc3cc(C)on3)nc2n1 | 15.3%
104 | CCc1nc(C)ccc1OCC(=O)N(CC)CC | -8.77%
105 | CNS(=O)(=O)c1cccc(C(=O)OCc2cc(=O)oc3c(C)c(O)ccc23)c1 | 1.59%
106 | [O-][n+]1onc2c1CCc1[nH]c(-c3ccccc3)nc1-2 | -7.84%
107 | CN(C)C(/C=C/Nc1ccc(F)cc1F)=C(C#N)C#N | 5.93%
108 | CC(=O)Nc1cccc(NS(=O)(=O)Cc2ccc(Cl)cc2)c1 | 1.33%
109 | CC(=O)Nc1cccc(NC(=O)Nc2ccc(C)c(Cl)c2)c1 | 9.85%
110 | O=C(Cn1c(=O)oc2ccccc21)N1CCN(c2ccc(N3CCOCC3)nn2)CC1 | -8.66%
111 | CCn1c(SCC(=O)Nc2oc(-c3ccccc3)c(-c3ccccc3)c2C#N)nnc1-c1ccco1 | -4.5%
